The supplement of paper PMC6522484
± gives the standard deviation of the averaged measurements.

Tests used:
DLD1 [1] = assay: cell viability (CellTiter-Glo) relative to plate median (fraction of plate median); higher = more viable cells; settings: 5 µM; treatment time 24 h; reporter: 7TFP
Method in brief: (§1)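 Two independent replicates were averaged for each reported value. Library compounds were applied at a final 5 µM for 24 h to colorectal cancer cell lines stably expressing lentiviral TCF/Wnt firefly luciferase reporters. Firefly luciferase or CellTiterGlo luminescence from each well was normalised to the plate median.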

HCT116 = assay: as above; settings: 5 µM; treatment time 24 h; reporter: TCF4/Wnt
Method in brief: as §1

SW480 [2] = assay: as above; settings: 5 µM; treatment time 24 h; reporter: 7TFP
Method in brief: as §1

DLD1 [3] = assay: TCF/Wnt firefly luciferase reporter signal relative to plate median (fraction of plate median); higher = higher Wnt reporter signal; settings: 5 µM; treatment time 24 h; reporter: 7TFP
Method in brief: as §1

SW480 [4] = assay: as above; settings: 5 µM; treatment time 24 h; reporter: 7TFP
Method in brief: as §1

Row | SMILES | cell viability (DLD1 [1]) | cell viability (HCT116) | cell viability (SW480 [2]) | TCF/Wnt firefly luciferase reporter signal (DLD1 [3]) | TCF/Wnt firefly luciferase reporter signal (SW480 [4])
1 | COc1cc(/C=C/C(=O)CC(=O)/C=C/c2ccc(O)c(OC)c2)ccc1O | 1.02 ± 0.061 | 1.02 ± 0.093 | 1.05 ± 0.014 | 1.13 ± 0.14 | 0.982 ± 0.14
2 | NCCCC[C@H](NC(=O)[C@H](Cc1ccc(O)cc1)NC(=O)[C@@H](N)CCCCN)C(=O)O | 1.04 ± 0.064 | 0.967 ± 0.042 | 1.06 ± 0.035 | 1.05 ± 0.095 | 1.03
3 | O=C(O[C@@H]1Cc2c(O)cc(O)cc2O[C@@H]1c1ccc(O)c(O)c1)c1cc(O)c(O)c(O)c1 | 0.946 ± 0.061 | 0.805 ± 0.24 | 1.04 ± 0.1 | 1.03 ± 0.11 | 1.08 ± 0.021
4 | CC(C)Cc1ccc(C(C)C(=O)O)cc1 (stereo not given) | 0.962 ± 0.082 | 1.04 ± 0.028 | 1.04 ± 0.068 | 1.03 ± 0.021 | 1.06 ± 0.028
5 | CC(=O)O[C@H]1CC[C@]2(C)C(C[C@@H](OC(C)=O)[C@]3(C)C4=CC(=O)O[C@H](c5ccoc5)[C@@]4(C)CCC23)C1(C)C (stereo partly drawn) [3-DEOXO-3beta-ACETOXYDEOXYDIHYDROGEDUNIN] | 1 ± 0.057 | 1.14 ± 0.19 | 0.982 ± 0.04 | 1.05 ± 0.021 | 0.864 ± 0.09
6 | CC(CCC(=O)O)[C@H]1CCC2C3C[C@H](O)[C@@H]4C[C@H](O)CC[C@]4(C)C3CC[C@@]21C (stereo partly drawn) [alpha-HYDROXYDEOXYCHOLIC ACID] | 1.04 ± 0.13 | 1.1 ± 0.078 | 1.06 ± 0.014 | 0.947 ± 0.1 | 0.974 ± 0.052
7 | CC(=O)O[C@]1(C(C)=O)CC[C@H]2[C@@H]3C=C(Cl)C4=CC(=O)CC[C@]4(C)[C@H]3CC[C@@]21C | 0.905 ± 0.016 | 0.972 ± 0.082 | 1.04 ± 0.042 | 0.9805 ± 0.0064 | 1.06 ± 0.088
8 | C=CCSCC(N)C(=O)O (stereo not given) | 1.015 ± 0.0071 | 0.976 ± 0.15 | 1.01 ± 0.05 | 0.923 ± 0.027 | 0.923 ± 0.02
9 | CC(=O)S[C@@H]1CC2=CC(=O)CC[C@]2(C)[C@H]2CC[C@@]3(C)[C@@H](CC[C@@]34CCC(=O)O4)[C@H]12 | 1.11 ± 0.014 | 0.97 ± 0.04 | 1.06 ± 0.064 | 0.878 ± 0.15 | 0.955 ± 0.016
10 | C=CCSCC1Nc2cc(Cl)c(S(N)(=O)=O)cc2S(=O)(=O)N1 (stereo not given) | 1.07 ± 0.042 | 1.11 ± 0.085 | 1.03 ± 0.021 | 1.06 ± 0.071 | 1.02 ± 0.028
11 | CC1(C)CC2C1CCC1(C)OC1CCC2(C)O (stereo not given) | 0.995 ± 0.036 | 1 ± 0.067 | 0.975 ± 0.0071 | 1.07 ± 0.078 | 1 ± 0.065
12 | CN(C)CCOC(c1ccccc1)c1ccccc1.Cn1c(=O)c2[nH]c(Cl)nc2n(C)c1=O | 0.909 ± 0.025 | 1.04 ± 0.1 | 0.927 ± 0.022 | 1.14 ± 0.13 | 1.12 ± 0.021
13 | C[C@@H]1CCC[C@H](C)N1NC(=O)c1ccc(Cl)c(S(N)(=O)=O)c1 | 1.04 ± 0.068 | 0.9815 ± 0.00071 | 0.96 ± 0.0071 | 0.993 ± 0.0099 | 0.984 ± 0.052
14 | O=C(O)c1cc(=O)c(O)c2c(O)c(O)c(O)cc2c1 | 0.948 ± 0.066 | 0.82 ± 0.04 | 1 ± 0.05 | 0.806 ± 0.25 | 0.993 ± 0.12
15 | Cc1c(C(=O)O)c(O)cc2c1C(=O)c1c(O)c([C@@H]3O[C@H](CO)[C@@H](O)[C@H](O)[C@H]3O)c(O)c(O)c1C2=O | 0.97 ± 0.032 | 1.01 ± 0.089 | 0.9855 ± 0.0078 | 1.08 ± 0.17 | 1.07 ± 0.14
16 | CCCCN(CCCC)CCCOC(=O)c1ccc(N)cc1 | 0.877 ± 0.033 | 0.92 ± 0.13 | 0.954 ± 0.053 | 1.11 ± 0.014 | 0.993 ± 0.011
17 | CC[C@@]1(O)C(=O)OCc2c1cc1n(c2=O)Cc2cc3cc(O)ccc3nc2-1 | 1.05 ± 0.071 | 0.724 ± 0.093 | 0.999 ± 0.14 | 0.871 ± 0.1 | 0.805 ± 0.041
18 | S=c1[nH]cnc2nc[nH]c12 | 0.733 ± 0.044 | 0.989 ± 0.1 | 0.932 ± 0.012 | 1.22 | 1.03 ± 0.021
19 | CC(=O)N[C@@H](Cc1c[nH]c2ccccc12)C(N)=O | 1.07 ± 0.11 | 0.831 ± 0.1 | 1.07 ± 0.028 | 1.04 ± 0.18 | 0.891 ± 0.061
20 | Cc1c(NC(=O)c2cccnc2)c(=O)n(-c2ccccc2)n1C | 1.01 | 1.1 ± 0.042 | 0.981 ± 0.015 | 1.06 ± 0.17 | 1 ± 0.037
21 | O=C1C=C2CC3(O)COc4cc(O)ccc4C3=C2C=C1O (stereo not given) | 1.02 ± 0.11 | 1.06 ± 0.12 | 0.98 ± 0.016 | 1.015 ± 0.0071 | 1.02
22 | C=CC(C)(O)CCC1C(=C)CC(OC(C)=O)C2C(C)(C)CCCC12C (stereo not given) | 0.929 ± 0.03 | 0.908 ± 0.041 | 0.971 ± 0.033 | 0.798 ± 0.013 | 0.87 ± 0.17
23 | CC1(C)O[C@@H]2C[C@H]3[C@@H]4CCC5=CC(=O)C=C[C@]5(C)[C@H]4[C@@H](O)C[C@]3(C)[C@]2(C(=O)CO)O1 | 0.999 ± 0.03 | 1.06 ± 0.05 | 0.977 ± 0.033 | 0.979 ± 0.086 | 0.9755 ± 0.0078
24 | CCCCOc1cc(CC2CNC(=O)N2)ccc1OC (stereo not given) | 0.999 ± 0.016 | 0.921 ± 0.081 | 0.912 ± 0.011 | 1.015 ± 0.0071 | 1.04 ± 0.19
25 | COc1cc2nc(N3CCN(C(=O)C4CCCO4)CC3)nc(N)c2cc1OC (stereo not given) | 1.05 ± 0.05 | 0.991 ± 0.11 | 1.03 ± 0.05 | 1.14 ± 0.13 | 1 ± 0.039
26 | COc1cccc2c1CCC1=CC(=O)CC[C@@]12C | 1.09 ± 0.099 | 1.004 ± 0.0085 | 1.03 ± 0.021 | 0.944 ± 0.073 | 0.967 ± 0.1
27 | C[C@H]1[C@H](C)CC[C@]2(CO)CC[C@]3(C)C(=CC[C@@H]4[C@@]5(C)CC[C@H](O)C(C)(C)[C@@H]5CC[C@]43C)[C@H]12 | 1 ± 0.042 | 1.02 ± 0.12 | 1 ± 0.05 | 0.871 ± 0.16 | 0.915 ± 0.048
28 | O=C(O)P(=O)(O)O | 1.06 ± 0.028 | 0.965 ± 0.05 | 1 ± 0.011 | 0.834 ± 0.0092 | 0.944 ± 0.031
29 | Cc1ncc(C[n+]2csc(CCO)c2C)c(N)n1 | 0.981 ± 0.041 | 0.978 ± 0.088 | 1.005 ± 0.0071 | 0.926 ± 0.011 | 0.946 ± 0.02
30 | COc1ccc2c(=O)c(-c3cc4c(cc3OC)OCO4)coc2c1 | 0.995 ± 0.093 | 1.01 ± 0.053 | 1.04 ± 0.035 | 1.03 ± 0.042 | 1.14 ± 0.014
